Rows were chosen to be rich in hits. Some 12% of all compounds tested hit in one or more screens of this group.
CHX counter: counter-screen for Shiga toxin inhibitors: cycloheximide protein synthesis inhibition; cell reporter, cycloheximide protein synthesis inhibition counterscreen; max response, %; actives 12% (n = 300,000); in the data active means max response mostly above about 13%, no sharp cut-off; inactive means mostly below about 14%; further: read at 38.3 µM for the half of the compounds with a filed dose; 0% is about no effect
Shiga toxin inh: blocks Shiga toxin action in Vero cells | Vero cells, Shiga toxin protein synthesis inhibition reporter | inhibition, % at 38.7 µM | actives 9.2% (n = 290,000); in the data active means inhibition mostly above about 28%, no sharp cut-off; inactive means mostly below about 43%; further: 0% is about no effect
SARS PLpro yeast: blocks SARS-CoV papain-like protease in a yeast assay | S. cerevisiae expressing SARS-CoV PLpro, growth rescue | Potency, µM (doses to about 32.9 µM), inactives show at the highest dose activity, positive = growth rescue, hits mostly activators | actives 0.19% (n = 330,000); further: potency means the concentration at half of the fitted maximal effect; 0% is about no effect; nearly all actives have a fitted effect of over 55% in size
NS1 function inh: blocks influenza NS1 protein function; Potency, µM (top dose mostly 46.1 µM), for inactives: at the highest dose activity, positive = more growth; actives 0.4% (n = 270,000); AID 2326; further: potency means the concentration at half of the fitted maximal effect; actives are rising curves; nearly all actives have a fitted effect of over 50% in size
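Compounds were scored for reversing the slow growth caused by influenza A NS1 in S. cerevisiae, measured by optical density at 600 nm. Assay medium contained 2% galactose at pH 6.0; NS1-free yeast of the same strain were the positive control.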
Starred values were filed as active, the others as inactive; ? = inconclusive; . = no result shown; + = active, no number. Unless noted, the call rests on the fitted dose curve.

SMILES	CHX counter	Shiga toxin inh	SARS PLpro yeast	NS1 function inh
Cc1cccc(/N=C/c2c(O)[nH]c3ccccc23)n1	46*	92*	-4%	-13%
CC(OC(=O)c1cccc(S(=O)(=O)N2CCCCC2)c1)C(=O)NC1CCCCC1C (stereo not drawn)	-2	-8	5%	16%
COc1ccc(-c2noc(CNC(=O)CCCN3C(=O)[C@H]4CC=CC[C@H]4C3=O)n2)cc1	18*	15	-2%	-3%
Cc1cccc(N(O)C(=O)Nc2cccc(Cl)c2)c1	37*	56*	1%	-29%
CNC(=O)c1ccc(-c2ccc(OC)cc2)s1	26*	78*	-15%	-121%
O=C1/C(=C/Nc2ccc3c(c2)OCO3)CCc2ccccc21	15	6	-30%	-162%
CCc1ccc2nc(NC(=O)c3ccc4c(=O)[nH]c(CN5CCOCC5)nc4c3)sc2c1	43*	65*	3%	3%
N#C/C(=C1/CCCCCN1)c1nc2ccccc2[nH]1	122*	44*	9%	-6%
CCCCN(C(=O)c1ccc(C)cc1)c1c(N)n(CCC)c(=O)[nH]c1=O	-4	-7	-3%	4%
CN(C)S(=O)(=O)c1ccc(-c2csc(N/N=C/c3ccc(O)cc3)n2)cc1	14*	32	2%	20%
O=C1NC(=O)/C(=C\c2ccccc2OCc2ccccc2)S1	6	-15	-1%	.
Cc1cc(OCC(=O)Nc2ccc(S(=O)(=O)N3CCN(C)CC3)cc2)ccc1Cl	-1	-3	-11%	-13%
Nc1nc(-c2ccc(NC(=O)c3ccco3)cc2)cs1	17*	40*	-6%	-1%
O=C(CN1CCN(Cc2ccc(Cl)cc2)CC1)N/N=C/c1cccs1	-2	12	0%	-2%
O=C(O)CCC(=O)Nc1ccc(-c2nc3ccc(C(=O)c4ccccc4)cc3[nH]2)cc1	21*	.	2%	-9%
Cc1cc(Sc2nnc(/N=C/N(C)C)s2)c2ccccc2n1	-1	-15	-3%	-40%
CC(C)c1ccc(CNC(=O)CCc2ccccc2)cc1	18	17	-3%	.
Cc1ccccc1C(=O)NNC(=O)/C=C\C(=O)O	38*	83*	-2%	0%
Cc1ccc2nc(/C(C#N)=C/c3cn[nH]c3-c3ccc(F)cc3)[nH]c2c1	7	13	1%	3%
COc1ccc2c(Cl)c(C(=O)NN3CCN(C)CC3)sc2c1	23*	26	1%	1%
CCOC(=O)C1CCCN(C(=O)c2ccc(NS(=O)(=O)c3ccc4[nH]c(=O)[nH]c4c3)cc2)C1 (stereo not drawn)	.	.	-2%	.
Cc1oc(-c2cc(F)cc(F)c2)nc1CN1CCN(C(=O)c2ccco2)CC1	-2	-9	-1%	-9%
O=[N+]([O-])c1ccccc1-c1nc(-c2ccc(Br)o2)no1	30*	88*	?	-4%
O=c1c(Br)c(N2CCOCC2)cnn1-c1ccccc1	18*	92*	-4%	.
N=C(c1ccc2ccccc2c1)c1ccccc1Cc1ccccc1	.	.	.	-13%
SMILES	CHX counter	Shiga toxin inh	SARS PLpro yeast	NS1 function inh
O=C(Nc1ccc2[nH]ccc2c1)c1cccs1	27*	55*	-1%	-43%
Oc1ccc(-c2csc(Nc3ccccn3)n2)c(O)c1	34*	131*	-16%	-61%
CC(=O)/C(=C\c1ccccc1F)C(=O)c1ccccc1	.	.	.	-4%
COc1ccc(COC(=O)Oc2ccc(CNC(C)=O)cc2OC)c([N+](=O)[O-])c1	.	.	2%	.
CC(=O)c1ccc(NC(=O)c2ccc(COc3ccccc3[N+](=O)[O-])o2)cc1	-1	0	14%	-4%
CCCCN(C)CCCNC(=O)c1cc(=O)[nH]c2ccc(S(=O)(=O)N3CCCCC3C)cc12 (stereo not drawn)	1	-6	1%	.
O=C(Nc1ccc2nc3n(c(=O)c2c1)CCCCC3)c1c(F)ccc([N+](=O)[O-])c1F	92*	89*	-2%	-25%
O=C(CC(=O)c1ccccc1)Nc1ccc2c(c1)OCCO2	43*	74*	2%	-1%
Cn1c(=O)n(C)c2cc(/C=N/N=C3/NC(=O)C(CC(=O)O)S3)ccc21 (stereo not drawn)	4	-5	0%	8%
Cc1ccc(NC(=O)c2ccc(Cl)c(N3C(=O)C=CC3=O)c2)cc1	57*	81*	-33%	-192%
COC(=O)c1cccc(NC(=O)c2cc(OC)c(OC)c(OC)c2Br)c1	5	20	-17%	7%
COc1ccc(N2CCN(c3ccc(NC(=O)NN)cc3)CC2)cc1	-3	.	-1%	24%
COc1ccc(C(C#N)N2N=C(c3ccccc3)CC2c2ccccc2)cc1OC (stereo not drawn)	68*	44*	10%	-2%
CCc1nnc(NC(=O)C2Cc3ccccc3CN2S(=O)(=O)c2ccc(C)cc2)s1 (stereo not drawn)	37*	59*	3%	30%
COc1ccc(-c2nnc(SC)o2)c(OC)c1	21*	72*	1%	-8%
CSc1ccc(/C=C/C(=O)c2ccc(NC(=O)Cc3ccccc3)cc2)cc1	13	-2	2%	4%
O=C(c1cc(-c2ccc3c(c2)OCO3)on1)N1CCN(c2ccc(F)cc2)CC1	9	8	-1%	-4%
COc1ccc(C(=O)Nc2cccc(/C=C/c3nc4ccccc4c(=O)[nH]3)c2)cc1	20*	107*	-3%	1%
COc1ccc(C(=O)Nc2cc(C(F)(F)F)ccc2Cl)cc1OC	-4	-13	-4%	-10%
COc1ccc(OCCCC(=O)Nc2ccc3c(c2)OCCO3)cc1	11	+	-3%	5%
CC(C)Oc1ccc(CCN=C(N)N=C(N)N)cc1Cl	29*	51*	-1%	-2%
Cc1cc(C)c(OCC(O)CN2CCN(C(=O)c3ccccc3)CC2)c(C)c1 (stereo not drawn)	-1	-7	3%	-18%
COc1cccc(C(=O)NC2=NCCS2)c1	29*	41*	-27%	-14%
COCc1c(C(=O)Nc2ccc(Cl)cc2F)oc2ccccc12	29*	185*	-6%	.
Cc1ccc(S(=O)(=O)NNC(=O)c2cnn(-c3ccc(Cl)cc3)c2C(F)(F)F)cc1	-2	3	0%	1%
SMILES	CHX counter	Shiga toxin inh	SARS PLpro yeast	NS1 function inh
Cc1ccc(C(=O)/C=C2/NC(=O)CS2)cc1	25*	45*	-22%	-16%
O=C(Nc1nc2ccccc2[nH]1)c1ccc(Cl)cc1	8	18	1%	-31%
COc1ccc(-c2coc3cc(O)cc(O)c3c2=O)cc1OC	27*	56*	4%	-6%
COc1ccccc1CNC(=O)CCC(=O)n1ncc2cc(C)ccc21	6	2	3%	-8%
CSc1ncccc1C(=O)OCC(=O)NC(C)CCc1ccccc1 (stereo not drawn)	.	.	-1%	.
CCC(NS(=O)(=O)c1ccc(OC)cc1)C(=O)NCCc1ccccc1 (stereo not drawn)	1	-8	1%	-5%
CC(C)(C)OC(=O)N1CCC(c2cc(-c3cccs3)n[nH]2)CC1	26*	20	-2%	-4%
CC(C)(C)c1ccc(C(=O)NNC(=S)NCC2CCCO2)cc1 (stereo not drawn)	9	26	26%	0%
Cc1cc(=O)c2cc3nc(-c4cccnc4)oc3c(Br)c2o1	15*	42	-3%	-3%
